Results from PubChem BioAssay (NCI).
Several values for one entry are separate records, joined by “and”; a condition that tells them apart may be missing. Identical values can stand only once. This is part of a sample that, as a whole, favours compounds with a hit. Of some 79,000 tested, about 15% had one in any assay. Activity calls are given as the source filed them. Cut-off read from the data, not from the text of the source: active = growth inhibition above about 70%; inactive = the rest. Where a SMILES comes first, the peptide text is derived from it.

Legend:
[1] = NCI Yeast Anticancer Drug Screen. Data for the rad50 strain (AID 155);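 note: 0% = growth of vehicle-only cultures of the same strain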; conditions: S. cerevisiae rad50 strain growth inhibition, hits give high values; at 50.0 µM unless noted
In short: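 Yeast carrying a defined DNA repair defect were exposed to test compounds, and growth was compared with vehicle-treated controls to give percent inhibition.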

[2] = NCI Yeast Anticancer Drug Screen. Data for the mec2-1 strain (AID 157); conditions: S. cerevisiae mec2-1 strain, hits give high values; at 50.0 µM unless noted
In short: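 mec2-1 yeast strain, carrying an alteration in DNA damage repair or cell cycle control, was exposed to compounds; growth inhibition was measured relative to vehicle-treated controls.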

[3] = NCI Yeast Anticancer Drug Screen. Data for the sgs1 mgt1 strain (AID 161);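 note: 0% = growth of cultures given vehicle only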; conditions: S. cerevisiae sgs1 mgt1 strain, hits give high values; at 50.0 µM unless noted
In short: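 Compounds are added to genetically altered yeast, and growth is compared with cultures given vehicle alone to give percent inhibition.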

[4] = NCI Yeast Anticancer Drug Screen. Data for the cln2 rad14 strain (AID 165);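 note: 0% = growth equal to vehicle treated cultures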; conditions: S. cerevisiae cln2 rad14 strain, hits give high values; at 50.0 µM unless noted
In short: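 Yeast carrying cln2 and rad14 alterations (cell cycle control and DNA damage repair) were exposed to compounds. Growth inhibition was measured against vehicle-treated controls.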

[5] = NCI Yeast Anticancer Drug Screen. Data for the bub3 strain (AID 167); conditions: S. cerevisiae bub3 mutant strain, hits give high values; at 50.0 µM unless noted
In short: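 Compounds were applied to a genetically altered yeast strain carrying a cell-cycle control defect. Growth inhibition was scored against vehicle-treated controls.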

[6] = NCI Yeast Anticancer Drug Screen. Data for the mlh1 rad18 strain (AID 175); conditions: S. cerevisiae mlh1 rad18 strain growth inhibition, hits give high values; at 50.0 µM unless noted
In short: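 Growth inhibition of the yeast strain was measured after compound exposure and expressed relative to vehicle-treated controls. The strain carries defined defects in DNA damage repair.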

Measured: growth inhibition

O=CNc1cccnc1C1OCCO1
inactive: [1] 4.85% | [2] 5.85% | [3] 2% | [4] -13.3% | [5] -4.75% | [6] 7.65%

c1ccc(Cc2cncc(Cc3ccccc3)c2)cc1
inactive: [1] -22.5% | [2] 1.95% | [3] 6.85% | [4] -58.6% | [5] 55.5% | [6] 9.1%

NC(=O)Nc1nc2ccccc2[nH]1
inactive: [1] -26.2% | [2] -21.6% | [3] -11.7% | [4] -0.3% | [5] -7.7% | [6] 3.4%

CCOC(=O)CN(c1ccccc1)c1nc(=[N+](C)C)ss1
inactive: [1] 7.05% | [2] 0.65% | [3] 6.8% | [4] 2.55% | [5] 1.35% | [6] 22.9%

Cc1cc(=O)n(-c2ccccc2)c(=O)[nH]1
inactive: [1] 1.2% | [2] 1.95% | [3] 1.5% | [4] 1.2% | [5] -4.25% | [6] -12%

COC(=O)C(=O)C1(c2ccccc2)C(=O)C(c2ccccc2)=CC1O (centres undefined)
inactive: [1] 15.3% | [2] 10.5% | [3] 10.1% | [4] 0.7% | [5] 8.4% | [6] 18.6%

Cc1cc(-c2ccc(N=Nc3ccc4c(S(=O)(=O)O)cc(S(=O)(=O)O)c(N)c4c3O)c(C)c2)ccc1N=Nc1ccc2c(S(=O)(=O)O)cc(S(=O)(=O)O)c(N)c2c1O
inactive: [1] -137% and -0.25% | [2] -40.7% and -71.1% | [3] -56.4% and -33.9% | [4] -147% and -4.9% | [5] -118% and -26.3% | [6] -49.2% and -11.2%

CCCSc1nc(C(=O)O)cc(=O)[nH]1
inactive: [1] -8.9% | [2] -13.8% | [3] -4.8% | [4] -44.2% | [5] -5.1% | [6] -8.15%

CNc1nc(=O)[nH]c(C)c1[N+](=O)[O-]
inactive: [1] 19.9% | [2] 4.45% | [3] -6.9% | [4] -60.8% | [5] -4% | [6] 12.6%

CC(=O)CC(=O)c1ccc(C(=O)CC(C)=O)cc1.[Fe]
inactive: [1] -8.1% | [2] -2.35% | [3] -8.3% | [4] 11.7% | [5] 14.4% | [6] 2.15%

COC(=O)c1cc2ccc(OC(C)=O)c(OC(C)=O)c2cn1
inactive: [1] 20.2% | [2] -20.2% | [3] 6.05% | [4] 9.3% | [5] 3.35% | [6] 19.9%

O=c1c2ccccc2n2c(=S)[nH]nc2n1-c1ccccc1
inactive: [1] -2.7% | [2] 3.55% | [3] -12.2% | [4] 6.95% | [5] 0.05% | [6] -10.8%

CC[C@H](CC[C@@H](C)[C@H]1CC[C@H]2[C@@H]3CC=C4C[C@@H](O)CC[C@]4(C)[C@H]3CC[C@]12C)C(C)C
inactive: [1] 26.8% and -6.4% | [2] -4.1% and -11.6% | [3] 26.6% and -12.2% | [4] 15.9% and 7.85% | [5] 5.95% and -13.2% | [6] 13.1% and -3.05%

CC(C)NCC(O)COc1cccc2[nH]c3ccccc3c12 (centres undefined)
inactive: [1] -2.75% | [2] -8.45% | [3] -8.5% | [4] -36.4% | [5] -0.8% | [6] -0.4%

Cc1cccc(C)c1NC(=S)N/C=C(\C#N)C(N)=O
inactive: [1] -53.2% | [2] -72.2% | [3] -25% | [4] -21.6% | [5] -8.65% | [6] -49.4%

CC1(c2ccccc2)C(=O)c2ccccc2-c2ccccc21 (centres undefined)
inactive: [1] 63.5% | [2] 48.4% | [3] 63.8% | [4] 3.45% | [5] 24.7% | [6] 24%

O=C1NCC2(CCN(CCCC3(c4ccc(F)cc4)OCCO3)CC2)N1c1ccccc1
inactive: [1] -14.1% | [2] -0.05% | [3] -1.55% | [4] 1.4% | [5] 6.4% | [6] 1.55%

O=C1c2cccc3cc([N+](=O)[O-])cc(c23)C(=O)N1C(CO)(CO)CO
inactive: [1] 29.9% | [2] 12.6% | [3] 30.1% | [4] 27.5% | [5] 16% | [6] -4.45%

Clc1nn2cnnc2c2ncccc12
inactive: [1] 2.8% | [2] -0.45% | [3] 2.95% | [4] -13.3% | [5] 15.2% | [6] 16.4%

O=C(NO)c1ccccc1
inactive: [1] 17.1% | [2] -29.6% | [3] 11.6% | [4] 21.8% | [5] -4% | [6] 27.8%

O=c1oc2ccccc2cc1-c1nc2ccccc2c(=O)[nH]1
inactive: [1] 17.8% | [2] 8.1% | [3] -20.9% | [4] 13.7% | [5] -4.9% | [6] -50.9%

CC(O[Si](C)(C)C)C1C=CC(C)n2c(=O)n(-c3ccccc3)c(=O)n21 (centres undefined)
inactive: [1] 4.65% | [2] -26.6% | [3] -34.3% | [4] -7.6% | [5] -55.6% | [6] -18.2%

CC(C)CCCC(C)C1CCC2C3CC(C(=O)O)C(C)(CCC(=O)O)C3CCC12C (centres undefined)
inactive: [1] 44% | [2] 36% | [3] 43.9% | [4] 30% | [5] 4% | [6] 41.7%

CSc1c(C)n2c3c(cccc13)CCC2
inactive: [1] -9.7% | [2] -6.6% | [3] -3.8% | [4] -36.7% | [5] 1.35% | [6] 3.3%

Cc1nnc(-n2cccc2)s1
inactive: [1] 0.8% | [2] -18.9% | [3] -5.3% | [4] -3.55% | [5] -4.1% | [6] 3.25%

Cc1cccc(C)c1NS(=O)(=O)c1ccc(Cl)cc1
inactive: [3] 68.7%
active: [1] 91.8% | [2] 84.4% | [4] 91.7% | [5] 94% | [6] 90.4%

O=c1[nH]c2cc(Cl)c([N+](=O)[O-])cc2o1
inactive: [1] 12.1% | [2] -0.5% | [3] -0.5% | [4] -18.1% | [5] -14.9% | [6] 16.7%

CCOc1ccccc1N=C(NC(=O)CC)SC
inactive: [1] 39% | [2] 26.8% | [3] -7.15% | [4] 12.1% | [5] 32.3% | [6] 52%

O=CN1CCCCC1
inactive: [1] -43.1% and -15.2% | [2] -26% and -2.6% | [3] -3.05% and -5.15% | [4] 3.15% and -27.7% | [5] -18.9% and 0.45% | [6] -8.8% and 0.65%

CS(=O)CCC1C(=O)OC(C(C)(C)C)N1C(=O)c1ccccc1 (centres undefined)
inactive: [1] 8.25% | [2] 3.65% | [3] 4.55% | [4] -12.3% | [5] -0.85% | [6] -0.4%

O=C(N=C(Oc1ccccc1)Oc1ccccc1)N=C(Oc1ccccc1)Oc1ccccc1
inactive: [1] 19.9% | [2] 9.15% | [3] 8.4% | [4] 20.3% | [5] 9.15% | [6] 36%

CCOP(=O)(C/C(=N/NC(C)(C)C)C(=O)Nc1nc2ccc(C)cc2s1)OCC
inactive: [1] -14% | [2] 3.7% | [3] -26.1% | [4] -30.4% | [5] -0.5% | [6] -18.6%

CCCC(=O)CC(=O)C(F)(F)F.CCCC(=O)CC(=O)C(F)(F)F.CCCC(=O)CC(=O)C(F)(F)F.[Er]
inactive: [1] 25% | [2] 10.8% | [3] 44.2% | [4] -0.15% | [5] -5.65% | [6] 50.1%

CN=C1CC2c3cc(OC)c(OC)cc3CCN2C2=C1C(=O)CC(C)(C)C2 (centres undefined)
inactive: [1] 17.1% | [2] 18.5% | [3] 15.1% | [4] -19% | [5] 36.4% | [6] 16.6%

CCCCCCCC1C(=O)OC2CC3C(C)=CC(=O)C(O)C3(C)C3C4(O)OCC23C1C(C)C4O (centres undefined)
active: [1] 91.5% | [2] 92.3% | [3] 91% | [4] 91.4% | [5] 90.2% | [6] 92.1%

CCOC(=O)c1[nH]c(=S)n(C)c1C(=O)OCC
inactive: [1] -12.9% | [2] 6.75% | [3] 29.1% | [4] -33% | [5] 8.1% | [6] 0.55%

CC(C)CCC[C@@H](C)C1CCC2[C@@H]3CCC4C[C@@H](CCC=C(c5cc(Cl)c(O)c(C(=O)O)c5)c5cc(Cl)c(O)c(C(=O)O)c5)CC[C@]4(C)C3CC[C@@]21C (some centres undefined)
inactive: [1] -26.4% | [2] -21.9% | [3] -14.7% | [4] -41% | [5] 8.5% | [6] -45.9%

Cc1ccc(NC(=O)c2c(Br)c(Br)c(Br)c(Br)c2C(=O)O)cc1Cl
inactive: [1] -1.75% | [2] -5.5% | [3] -8.6% | [4] -22.4% | [5] 2.9% | [6] -9.25%

NC(=O)C1CCCN1C(=O)C(N)Cc1ccccc1 (stereo not drawn) (H-Phe-Pro-NH2; configuration not given here)
inactive: [1] -26.9% | [2] -44.1% | [3] -21.1% | [4] 5.7% | [5] 4.7% | [6] -9.05%
